Experiment [1] deals with Cellular tumor antigen p53 (Homo sapiens) (UniProt P04637). Description: TOX21_p53_BLA_p2_ratio: Tox21 HCT-116 p53 Agonism Beta-lactamase Assay, Ratio, Phase 2 (AID 2283592). The method, boiled down: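 In this cell-based reporter format, HCT116 cells were dosed with chemicals delivered from DMSO by 217-fold dilution and incubated 16 h at 37C. Emission at 460 and 530 nm after 2 h CCF4-AM loading provided the ratio, fitted upward versus DMSO.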

For experiment [2] the target is unchanged. The experiment is described as follows: TOX21_p53_BLA_p3_ratio: Tox21 HCT-116 p53 Agonism Beta-lactamase Assay, Ratio, Phase 3 (AID 2283596). The method, boiled down: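 HCT116 p53-bla cells (4000/well) given compound in DMSO (217-fold dilution) after 5 h, incubated 16 h at 37C. CCF4-AM substrate 2 h at room temperature; 460/530 nm emission ratio, gain fitted against DMSO.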

Experiment [3] can be described thus: TOX21_p53_BLA_p4_viability: Viability Assessment in the Tox21 HCT-116 p53 Agonism Beta-lactamase Assay, Phase 4 (AID 2283597).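 Further: hits lower the luminescence signal meaning cytotoxicity.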 In short, it runs like this: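 We seeded HCT116 p53 reporter cells at 4000/well and waited 5 h. We then added compounds in DMSO at a 217-fold dilution and incubated for 16 h. Viability was read as CellTiter-Glo luminescence after 30 min at RT.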

The target of experiment [4] is Cellular tumor antigen p53 (Homo sapiens) (UniProt P04637). The experiment is described as follows: TOX21_p53_BLA_p5_ratio: Tox21 HCT-116 p53 Agonism Beta-lactamase Assay, Ratio, Phase 5 (AID 2283599). The method, boiled down:
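Beta-lactamase reporter ratio (blue 460 nm over green 530 nm, 405 nm excitation) after 2 h CCF4-AM loading, in HCT-116 cells exposed 16 h at 37 C to compounds pinned at 217-fold dilution. Increases relative to DMSO baseline scored.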

The nature of experiment [5]: TOX21_p53_BLA_p5_viability: Viability Assessment in the Tox21 HCT-116 p53 Agonism Beta-lactamase Assay, Phase 5 (AID 2283600). In short, it runs like this:
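Compounds, pinned from DMSO at 217-fold dilution, were left on the cells for 16 h. The viability endpoint was ATP content measured by CellTiter-Glo luminescence, where falling signal reflects cytotoxicity.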

Experiment [6] deals with Cellular tumor antigen p53 (Homo sapiens) (UniProt P04637). Description: TOX21_p53_BLA_p4_ratio: Tox21 HCT-116 p53 Agonism Beta-lactamase Assay, Ratio, Phase 4 (AID 2283601). In short, it runs like this:
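Signal is the blue/green (460nm/530nm) ratio of cleaved versus uncleaved CCF4-AM substrate, read after 2 h substrate loading. Cells were HCT116 carrying the p53-responsive beta-lactamase reporter, dosed 16 h at 37C, 5% CO2; CellTiter-Glo measured in parallel.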

The nature of experiment [7]: ACEA_ER_AUC_viability: ACEA Biosciences xCELLigence Real-Time Cell Analysis on Estrogen Receptor Agonism for Viability (AID 2283782).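 Further: continuous compound exposure with impedance area under curve over 80 h; hit means loss of impedance signal meaning reduced cell growth or viability.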 The method, boiled down:
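T-47D; phenol red-free RPMI1640 + 10% CS-FBS; 8 conc., 1:4 serial, max 100 uM final, ≤0.5% DMSO; n = 2; continuous exposure; impedance monitored to 80 h post-dose; AUC vs DMSO.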

A short description of experiment [8]: CCTE_Harrill_HTTr_Viability_MCF7: CCTE's 6-hour Cell Viability Assessment for the High-Throughput Transcriptomics (HTTr) Platform, in MCF-7 cells cultured in DMEM + 10% fetal bovine serum, Harrill Lab (AID 2284010; active means hit-call score of the fitted dose curve at least 0.9, where 1 is the maximum; inactive means score below 0.9). In short, it runs like this:
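MCF-7 cells in DMEM + 10% FBS, 384-well, exposed 6 h to an eight-point dilution series. Membrane integrity scored by high-content imaging of propidium iodide exclusion; bidirectional fit versus DMSO.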

A short description of experiment [9]: CCTE_Harrill_HTTr_Apoptosis_MCF7: CCTE's 6-hour Apoptosis Assessment for the High-Throughput Transcriptomics (HTTr) Platform, in MCF-7 cells cultured in DMEM + 10% fetal bovine serum, Harrill Lab (AID 2284011; active means hit-call score of the fitted dose curve at least 0.9, where 1 is the maximum; inactive means score below 0.9). In short, it runs like this: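 Read-out: CellEvent Caspase 3/7 Green signal by high content imaging, gain-of-signal indicating apoptosis. MCF-7 cells, DMEM + 10% FBS, eight-point dilution series, 6 h exposure. Curves fitted bidirectionally relative to DMSO negative control.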

Experiment [10] in a line: CCTE_Harrill_HTTr_CellCount_MCF7: CCTE's Cell Proliferation Assessment for the High-Throughput Transcriptomics (HTTr) Platform, Harrill Lab (AID 2284012).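 Further: cells exposed to compound for six hours; intended direction is loss of nuclei count meaning fewer cells.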 In short, it runs like this:
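MCF7 cells exposed 6 hours to an eight-point dilution series; Hoechst-stained nuclei counted by high-content imaging. Bidirectional curve fitting against DMSO baseline.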

Results filed as inconclusive are left out. Activity calls are given as the source filed them. How the source made its calls, unless noted: active means hit-call score of the fitted dose curve at least 0.9, where 1 is the maximum; inconclusive means response in the unintended direction; inactive means score below 0.9.

Sequence of Cellular tumor antigen p53 (Homo sapiens) (P04637 whole entry, looked up): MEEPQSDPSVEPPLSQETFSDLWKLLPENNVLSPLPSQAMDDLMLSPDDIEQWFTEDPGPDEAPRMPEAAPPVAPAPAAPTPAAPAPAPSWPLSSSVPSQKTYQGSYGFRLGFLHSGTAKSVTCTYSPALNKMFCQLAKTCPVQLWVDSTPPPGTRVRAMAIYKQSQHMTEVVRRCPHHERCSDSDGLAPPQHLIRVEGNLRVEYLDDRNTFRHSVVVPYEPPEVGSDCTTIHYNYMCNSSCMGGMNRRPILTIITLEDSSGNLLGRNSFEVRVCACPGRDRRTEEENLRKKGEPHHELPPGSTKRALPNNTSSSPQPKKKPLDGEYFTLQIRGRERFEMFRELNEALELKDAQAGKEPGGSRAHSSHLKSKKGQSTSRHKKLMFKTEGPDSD

In the case of `CC1(C)OC(=O)NC1=O`, the outcome in experiment [1], in [2], in [3], in experiment [4], in experiment [5] and in experiment [6] was inactive.

With `O=C(O)CCc1ccccc1`, the outcome in [1], in experiment [2], in experiment [3], in experiment [4], in [5] and in experiment [6] was inactive. In addition, the outcome in experiment [7], in experiment [8], in experiment [9] and in experiment [10] was inactive.

Consider `COC(=O)CS`, for which the outcome in experiment [1], in experiment [2], in [3], in experiment [4] and in experiment [6] was inactive.

With `CC=C(Cl)Cl`, the outcome in [1], in experiment [2], in experiment [3], in [4] and in experiment [6] was inactive.

What is called AC50 is the concentration at which the activity in the assay is half-maximal. `CC(C)COC(=O)OCN1C(=O)CN(CCN2CC(=O)N(COC(=O)OCC(C)C)C(=O)C2)CC1=O`: the AC50 was 4.1 µM (active) in experiment [1], 4.07 µM (active) in experiment [2], 7.4 µM (active) in [4] and 3.05 µM (active) in [6]. Moreover, the outcome in experiment [3] was inactive.

For `CNC(=O)NC`, the outcome in experiment [1], in experiment [2], in experiment [3], in [4] and in experiment [6] was inactive.

Consider `COc1cc2c(cc1OC)[C@@H](c1ccccc1)CN(C)CC2`, for which the outcome in experiment [1], in experiment [2], in experiment [3], in experiment [4] and in experiment [6] was inactive.

As to `CC(=O)O[C@H]1CC[C@@]2(C)C(=CC[C@@H]3[C@@H]2CC[C@]2(C)C(c4cccnc4)=CC[C@@H]32)C1`, the result in experiment [1], in experiment [2], in experiment [3], in [4] and in experiment [6] was inactive.

Consider `Cc1ccccc1N=O`, for which the outcome in experiment [1], in experiment [2], in [3], in [4] and in experiment [6] was inactive.

`C=C(C)C(=O)OC`: the result in experiment [1], in [2], in experiment [3], in [4] and in [6] was inactive.

As for `NS(=O)(=O)c1ccc(Cl)c(S(N)(=O)=O)c1`, the outcome in [1], in experiment [2], in experiment [3], in experiment [4] and in [6] was inactive.

`CC(=O)c1ccc2ccc3ccccc3c2c1`: the AC50 was 85.8 µM (active) in experiment [1], 80.9 µM (active) in experiment [4] and 78.9 µM (active) in experiment [6]. The outcome in [2] and in experiment [3] was inactive.

Take `CNC(=O)[C@H](Cc1c[nH]c2ccccc12)NC(=O)[C@@H](CC(=O)NO)CC(C)C`: the result in experiment [1], in experiment [2], in experiment [3], in experiment [4], in experiment [5] and in experiment [6] was inactive.

Consider `O=C1NC(=O)c2cc([N+](=O)[O-])ccc21`, for which the outcome in [1], in experiment [2], in [3], in experiment [4], in experiment [5] and in experiment [6] was inactive.

For `FC(F)(F)c1cccc(Cl)c1`, the result in experiment [1], in [2], in experiment [3], in [4], in experiment [5] and in [6] was inactive.

Take `CC1(C)CO[C@@H](CC(=O)O)CN1`: the result in [1], in experiment [2], in experiment [3], in experiment [4] and in experiment [6] was inactive.

Regarding `COc1ccc(/C=C/C(=O)O)cc1`, the outcome in experiment [1], in experiment [2], in experiment [3], in experiment [4], in [5] and in experiment [6] was inactive.

For `CCCCCCCCCCCCCCCCI`, the outcome in experiment [1], in [2], in [3], in experiment [4] and in experiment [6] was inactive.

Regarding `COc1ccc(Nc2ccc(OC)cc2)cc1`, the AC50 in experiment [1] is 71.5 µM (active); in experiment [6] it was 73.2 µM (active). Besides, the result in experiment [2], in [3] and in [4] was inactive.

For `O=C(N=NC(=O)OCc1ccccc1)OCc1ccccc1`, the outcome in experiment [1], in experiment [2], in experiment [3], in [4], in experiment [5] and in experiment [6] was inactive.

As to `CC(C)(O)c1ccccc1`, the outcome in experiment [1], in experiment [2], in experiment [3], in [4] and in [6] was inactive.

Turning to `ClC(Cl)Cl`, the result in experiment [1], in [2], in experiment [3], in [4], in experiment [5] and in experiment [6] was inactive.

Consider `CN(C)CCC=C1c2ccccc2C=Cc2ccccc21`, for which the result in experiment [1], in experiment [2], in experiment [3], in experiment [4] and in experiment [6] was inactive.

For `C=CCOC(=O)CCCCCCCC`, the result in [1], in [2], in experiment [3], in experiment [4], in experiment [5] and in experiment [6] was inactive.

On to `CN1CCC[C@@H]1CCO[C@](C)(c1ccccc1)c1ccc(Cl)cc1`, for which the outcome in experiment [1], in experiment [2], in [3], in experiment [4], in experiment [5] and in [6] was inactive.

As for `Cc1c[nH]c2ccccc12`, the outcome in [1], in experiment [2], in experiment [3], in [4], in experiment [5] and in experiment [6] was inactive.

Take `O=C1c2ccccc2C(=O)c2c1ccc(O)c2O`: the result in experiment [1], in experiment [2], in experiment [3], in [4], in experiment [5] and in [6] was inactive.

`CCCCCCCC/C=C\CCCCCCCC(N)=O`: the outcome in [1], in experiment [2], in experiment [3], in [4] and in experiment [6] was inactive.

In the case of `N[C@H](C(=O)O)[C@@H](O)c1ccc(O)c(O)c1`, the result in experiment [1], in experiment [2], in experiment [3], in experiment [4], in experiment [5] and in experiment [6] was inactive.

Consider `C[n+]1ccn(Cc2ccccc2)c1`, for which the outcome in [1], in [2], in experiment [3], in [4], in experiment [5] and in experiment [6] was inactive.

In the case of `CC(C)OC(=O)C(C(=O)OC(C)C)=C1SC=CS1`, the outcome in experiment [1], in [2], in experiment [3], in experiment [4], in [5] and in experiment [6] was inactive.

`C[N+]1(C)[C@@H]2CC(OC(=O)[C@H](CO)c3ccccc3)C[C@H]1[C@@H]1O[C@@H]12` (some centres undefined): the result in [1], in experiment [2], in [3], in [4], in experiment [5] and in [6] was inactive.

Take `[O-][n+]1ccccc1SSc1cccc[n+]1[O-]`: the outcome in [1], in [3], in experiment [4], in experiment [5] and in experiment [6] was inactive. The half-maximal activity concentration (AC50) in experiment [2] was 9.52 µM (active).

`CN(C)c1ccc(SC#N)cc1`: the outcome in experiment [1], in experiment [2], in experiment [3], in experiment [4] and in experiment [6] was inactive.

Consider `Cc1ccc(/C(=C\CN2CCCC2)c2ccccn2)cc1`, for which the outcome in experiment [1], in [2], in [3], in experiment [5] and in experiment [6] was inactive.

As to `O=C(O)CCCCCCC(=O)O`, the result in [1], in experiment [2], in experiment [3] and in experiment [6] was inactive.

With `NC1=NCC2c3ccccc3Cc3ccccc3N12` (centres undefined), the outcome in experiment [1], in experiment [2], in experiment [3] and in [6] was inactive.
